Common to all, as to assay: PBM binding z-score (relative to random genomic background probes); higher = stronger binding; sequences stand for … in GC…GCGATTGACAGCGTAGAATGAAGG
The subject of experiment [1] is FXR:RXRa (NR concentration 270 nM, RXRa partner concentration 90 nM). The procedure, abridged:
(§1)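 For binding z-scores, the reference was random background probes on custom Agilent 4×180K protein-binding microarrays. These arrays were incubated 1 h with ligand-free nuclear receptor dimers in PBS pH 7.4, 2% milk, 0.02% Triton X-100, 1 mM DTT, 0.2 mg/mL BSA and 0.4 mg/ml salmon testes DNA. Fluorescence was scanned after antibody detection of each partner (one per run) and regression-normalized.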

The test system of experiment [2] is LXRa:RXRa (NR concentration 270 nM, RXRa partner concentration 90 nM). The procedure, abridged:
as §1

In experiment [3] the test system is LXRa homodimer (NR concentration 270 nM). The essentials:
as §1

In experiment [4] the test system is LXRb:RXRa (NR concentration 270 nM, RXRa partner concentration 90 nM). The procedure, abridged: as §1
Experiment [5] concerns LXRb homodimer (NR concentration 270 nM). The procedure, abridged:
as §1

The subject of experiment [6] is PPARa:RXRa (NR concentration 270 nM, RXRa partner concentration 90 nM). The procedure, abridged:
as §1

In experiment [7] the test system is PPARg:RXRa (NR concentration 180 nM, RXRa partner concentration 90 nM). The procedure, abridged:
as §1

The test system of experiment [8] is PPARg:RXRa 270nM:90nM, anti-RXR (NR concentration 270 nM, RXRa partner concentration 90 nM). The essentials:
as §1

Experiment [9] concerns PPARg:RXRa 30nM:10nM, anti-RXR (NR concentration 30 nM, RXRa partner concentration 10 nM). The essentials:
as §1

In experiment [10] the test system is PPARg:RXRa 90nM:30nM, anti-RXR (NR concentration 90 nM, RXRa partner concentration 30 nM). The essentials: as §1
In experiment [11] the test system is PPARg:RXRa DBDmut IVT, anti-RXR (DBD mutation: RXRa K156A/R161A, NR concentration 270 nM, RXRa partner concentration 90 nM). The essentials: as §1
The subject of experiment [12] is PPARg:RXRa IVT, anti-PPARg (NR concentration 270 nM, RXRa partner concentration 90 nM). The procedure, abridged:
as §1

Experiment [13] concerns PPARg DBDmut:RXRa IVT, anti-PPARg (DBD mutation: PPARg1 K132A/R137A, NR concentration 270 nM, RXRa partner concentration 90 nM). The essentials: as §1
The test system of experiment [14] is PPARg DBDmut IVT, anti-PPARg (DBD mutation: PPARg1 K132A/R137A, NR concentration 270 nM). The essentials:
as §1

Experiment [15] deals with PPARg homodimer (NR concentration 180 nM). The essentials:
as §1

Experiment [16] concerns PXR homodimer (NR concentration 270 nM). The essentials:
as §1

The test system of experiment [17] is RARa:RXR (NR concentration 270 nM, RXRa partner concentration 90 nM). The procedure, abridged:
as §1

Experiment [18] relates to RARa homodimer (NR concentration 270 nM). The procedure, abridged:
as §1

In experiment [19] the test system is RARb:RXRa (NR concentration 270 nM, RXRa partner concentration 90 nM). The procedure, abridged: as §1
Experiment [20] relates to PXR:RXRa (NR concentration 270 nM, RXRa partner concentration 90 nM). The procedure, abridged: as §1

In the supplement of paper PMC6555819 one finds PBM binding z-score data, which are given here for 8 sequences.

Consider CGTCCAAGGTCAAGGGCAGTGAAAGAGACTCGAA, for which the PBM binding z-score in [1] amounted to 7.12; in [2] it was 4.83; in experiment [3], 0.283; in experiment [4] it was 3.68; in experiment [5], 0.0141; in [6], 5.93. The PBM binding z-score in experiment [7] was 5.48; in [8], 5.38; in experiment [9] it was 1.76; in experiment [10] it was 4.07; in experiment [11] it was 2.83; in experiment [12] it was 4. The PBM binding z-score in [13] was 0.426; in experiment [14], -0.438; in [15], 1.82; in experiment [16] it was 0.609; in [17] it was 3.82; in [18], 1.15. Further, the PBM binding z-score in [19] was found to be 5.64.

Turning to CGATCTAGGTCACCAGGACAGTGAAGAGGTTGGA, the PBM binding z-score is 3.81 in experiment [1]; 2.39 in experiment [2]; 0.00222 in experiment [3]; 1.59 in experiment [4]; -0.455 in experiment [5]; 4.81 in experiment [6]. In addition, the PBM binding z-score in experiment [7] was 8.42; in [8] it was 6.67; in experiment [9], 4.33; in experiment [10], 6.26; in [11], 8.32; in experiment [12] it was 8.59. In addition, the PBM binding z-score was 0.925 in [14]; 1.88 in [15]; 1.46 in [20]; -0.089 in experiment [16]; 2.44 in [17]; -0.0617 in experiment [18]. Moreover, the PBM binding z-score in experiment [19] was 4.03.

In the case of AGTCAAAGTTCAGGACGAGGTCACGTAAAGCACG, the PBM binding z-score in [1] came out at 6.35; in experiment [2], 5.87; in [3], 4.71; in [4], 4.87; in [5] it was 0.736; in [6], 5.46. In addition, the PBM binding z-score in experiment [7] turned out to be 6.17; in experiment [8], 6.26; in experiment [9], 2.76; in experiment [10], 4.97; in [11] it was 0.746; in experiment [12], 3.73. The PBM binding z-score in experiment [13] was found to be 0.593; in experiment [14] it was 0.7; in experiment [15] it was 5.05; in experiment [16], 7.95; in experiment [18] it was 2.01.

In the case of CTCGAAAGGTCGTGCTCAGGTGAGTATGCCAAAC, the PBM binding z-score in experiment [1] is 4.94; in experiment [2] it was 4.15; in experiment [3], 0.0245; in [4], 3.2; in experiment [5], -0.0304; in experiment [6] it was 4.79. The PBM binding z-score in experiment [7] was determined as 2.57; in [8], 3.95; in [9], 1.25; in experiment [10], 2.67; in [11], 1.24; in [12], 1.96. Further, the PBM binding z-score came to 0.261 in experiment [13]; 0.173 in experiment [14]; 1.39 in experiment [15]; 0.126 in experiment [16]; 4.18 in experiment [17]; 0.00788 in experiment [18]. The PBM binding z-score in experiment [19] is 3.83.

In the case of CGAACTAGGTCACCAGGACGGTGAAGAGGTTGGA, the PBM binding z-score in experiment [1] was 3.75; in [2], 2.3; in [3] it was -0.206; in [4] it was 1.19; in experiment [5], -0.86; in experiment [6] it was 5.23. The PBM binding z-score in experiment [7] was 8.37; in experiment [8] it was 6.93; in experiment [9], 4.31; in experiment [10], 6.43; in experiment [11] it was 7.98; in experiment [12], 8.73. For the same sequence, the PBM binding z-score is 2.21 in experiment [14]; 2.07 in [15]; 1.18 in [20]; -0.299 in [16]; 2.21 in experiment [17]; -0.518 in [18]. Further, the PBM binding z-score in [19] was 4.26.

In the case of CCTACTGGGCCAAAGGTCTTTGATTCCAATGCTC, the PBM binding z-score in experiment [1] is -0.409; in experiment [2] it was -0.406; in [3] it was -0.413; in experiment [4] it was 0.232; in [5] it was -0.841; in experiment [6] it was 4.15. Further, the PBM binding z-score in [7] was 8.96; in experiment [8], 8.59; in experiment [9], 7.74; in experiment [10], 9.9; in experiment [11], 5.05; in [12] it was 5.18. In addition, the PBM binding z-score was 0.12 in [13]; -0.165 in [14]; 0.366 in experiment [15]; -0.504 in experiment [16]; 0.354 in experiment [17]; -0.497 in [18]. Moreover, the PBM binding z-score in [19] was 0.448.

For CGAACTTGGTCAAAGGACAGTGAAAGGCGACGTA, the PBM binding z-score in experiment [1] is -0.082; in experiment [2], -0.109; in [3], -0.799; in experiment [4], -0.227; in experiment [5], -0.688; in experiment [6], 1.25. Moreover, the PBM binding z-score in experiment [7] was found to be 3.15; in [8], 4.34; in [9] it was 2.21; in experiment [10] it was 4.07; in experiment [11] it was 0.58; in experiment [12] it was 1.75. In addition, the PBM binding z-score in [14] is -0.436; in experiment [15], 0.499; in experiment [20], -0.152; in [16], -0.326; in experiment [17] it was 0.232; in experiment [18], -0.498. In experiment [19], this sequence gave a PBM binding z-score of 1.83.

For CGAACTAGGTCACAAGGACAGTGAAGAGGTTGGA, the PBM binding z-score in [1] was 3.87; in experiment [2], 2.13; in experiment [3] it was 0.193; in experiment [4], 1.57; in [5] it was -0.115; in experiment [6], 5.01. Further, the PBM binding z-score in experiment [7] was found to be 8.73; in experiment [8], 7.01; in experiment [9], 4.93; in [10], 6.82; in experiment [11] it was 8.39; in [12], 9.03. For the same sequence, the PBM binding z-score in experiment [14] turned out to be 1.5; in experiment [15], 3.52; in experiment [20], 1.25; in experiment [16] it was 0.516; in [17] it was 2.14; in experiment [18], 0.713. The sequence also came in with a PBM binding z-score in experiment [19] of 4.09.
